Compound activity as filed in PubChem.
HPGD inh = blocks human HPGD enzyme activity. purified HPGD, NADH fluorescence kinetic, PGE2 substrate. Potency, µM, without a hit: at the highest dose activity change, negative = inhibition, actives largely listed as inhibitors. hit rate 4.3% among 150,000; also: potency is read from the fitted curve at half-maximal effect
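NADH formation kinetics: reaction with 30 uM PGE2 and 1 mM NAD+ (final), 20 nM enzyme, Tris-HCl pH 8 with Tween 20, after 15 min compound preincubation at room temperature. Fluorescence change, last versus first of five reads.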
KDM4E inh = inhibitors of human JMJD2E histone demethylase; B2RXH2; JMJD2E catalytic domain, FDH-coupled NADH fluorescence (FDH is formaldehyde dehydrogenase); hit rate 1.6% among 230,000; Potency, µM (doses to about 57.1 µM), for the others: at the highest dose activity change, negative = inhibition, usual class: inhibitors; AID 2147;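 also: potency is read from the fitted curve at half-maximal effect; 0% = wells with enzyme and -100% = buffer wells without enzyme; nearly all actives have a fitted effect of over 50% in size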
ALDH1A1 inh = inhibitors of human aldehyde dehydrogenase 1A1; Purified ALDH1A1, NADH fluorescence, propionaldehyde substrate; Potency, µM (series often up to 75.3 µM), for the others: top-dose activity, negative = inhibition, actives largely listed as inhibitors; hit rate 7.3% among 220,000; AID 1030;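 also: potency is read from the fitted curve at half-maximal effect; plate controls were no enzyme wells and a reference inhibitor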
Target sequence (P00352 whole entry, looked up): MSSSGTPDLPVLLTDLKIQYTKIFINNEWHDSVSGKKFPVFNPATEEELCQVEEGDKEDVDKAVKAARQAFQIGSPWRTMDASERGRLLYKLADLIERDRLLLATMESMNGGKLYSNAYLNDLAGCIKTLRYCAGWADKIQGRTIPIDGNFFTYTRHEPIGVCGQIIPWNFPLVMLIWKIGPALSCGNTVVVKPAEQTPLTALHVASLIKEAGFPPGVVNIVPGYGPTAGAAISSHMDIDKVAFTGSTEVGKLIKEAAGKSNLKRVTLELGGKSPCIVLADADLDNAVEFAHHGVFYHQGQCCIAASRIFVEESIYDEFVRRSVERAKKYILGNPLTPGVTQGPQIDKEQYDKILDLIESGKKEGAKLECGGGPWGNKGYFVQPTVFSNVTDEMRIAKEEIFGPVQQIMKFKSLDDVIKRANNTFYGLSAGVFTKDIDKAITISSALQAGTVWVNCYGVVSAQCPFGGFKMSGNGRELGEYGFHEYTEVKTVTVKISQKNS
PNC assembly inh = blocks assembly of the perinucleolar compartment. activity change (PNC), negative = inhibition, % at 10 µM. hit rate 3.1% among 140,000. PC3M PTB-GFP, PNC prevalence imaging, 16 h; hits give low values;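 active = readout at or below -70, meaning at least 70% loss of cells showing the perinucleolar compartment, a nuclear body marking cancer cells; inconclusive = readout between -30 and a set limit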;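 also: plate controls were DMSO wells for no effect and camptothecin positive control wells for full effect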
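Compounds are pinned in duplicate onto adhered PC3M cells stably expressing GFP-tagged PTB and incubated 16 h at 37 C. Cells are then fixed, nuclei stained with Hoechst, and PNC-positive cells counted.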
* = called active by the depositor; [ ] = dose if it differs, or a comment. Rows were chosen to be rich in hits. Some 11% of all compounds tested hit in one or more screens of this group. Unless noted, calls follow the shape of the dose curve; as a rule, active = well fitted inhibition curve with a large enough effect (not every such curve was filed as active); inconclusive = small, poorly fitted or top-dose-only effect, or another doubt; inactive = no such curve, though single readings can be large or run the other way. Unless noted, % is scaled to controls: 0 for no effect and ±100 for the full control effect.

O=C1c2ccccc2C(=O)c2c(O)c(O)cc(O)c21 was read as HPGD inh 25µM*, KDM4E inh 22µM* and ALDH1A1 inh inconclusive.
O=C(NC(=S)Nc1ccc(S(=O)(=O)Nc2nccs2)cc1)c1ccccc1F was read as KDM4E inh 12% and ALDH1A1 inh 2µM*.
`Cc1cccc2c1N(CCCOc1ccc(C(C)(C)C)cc1)C(=O)C2=O` gave HPGD inh 8.9µM*, KDM4E inh -3%, ALDH1A1 inh 0.089µM* and PNC assembly inh inconclusive.
`Cc1ccc(C)c(N2CCN(C(=O)C3CCCN(S(=O)(=O)c4c(C)[nH]c(=O)[nH]c4=O)C3)CC2)c1` (centres undefined) gave HPGD inh -4%, KDM4E inh 2%, ALDH1A1 inh 5% and PNC assembly inh -86*.
COC(=O)c1nn2c(C(F)(F)F)cc(-c3ccc(Br)o3)nc2c1Br was read as HPGD inh -8%, KDM4E inh -25%, ALDH1A1 inh 14µM* and PNC assembly inh -18.
O=C(CCN1C(=O)c2ccccc2C1=O)OCN1C(=O)c2ccccc2C1=O was read as HPGD inh -16%, KDM4E inh -7%, ALDH1A1 inh -6% and PNC assembly inh -4.
COc1cccc2cc(C(=O)NCC3CCCO3)c(=O)oc12 (centres undefined) was read as HPGD inh -25%, KDM4E inh -24%, ALDH1A1 inh inconclusive and PNC assembly inh inconclusive.
For O=C(C1=C(O)C(=O)N(CCN2CCOCC2)C1c1cccnc1)c1cc2ccccc2o1 (centres undefined) the results were HPGD inh -11%, KDM4E inh inconclusive, ALDH1A1 inh 35µM* and PNC assembly inh -16.
`Cc1c(N)cc[n+](CC(=O)c2ccccc2)c1C` gave KDM4E inh 10% and ALDH1A1 inh 2%.
Screening CCCCCC(=O)NNC(=S)NC(=O)c1ccccc1[N+](=O)[O-] returned KDM4E inh inconclusive and ALDH1A1 inh -7%.
CNC(=S)N1CCN=C1Nc1nc(C)cc(C)n1 was read as KDM4E inh -6% and ALDH1A1 inh -6%.
For COc1ccc(/C=C/C(=O)Nc2ccc(OC)cc2[N+](=O)[O-])cc1 the results were HPGD inh -4%, KDM4E inh 3%, ALDH1A1 inh 9% and PNC assembly inh -11.
For O=c1[nH]c2ccccc2c(O)c1O the results were KDM4E inh inconclusive and ALDH1A1 inh 0.56µM*.
Screening CCN1CCN(C(=O)CN(C)S(=O)(=O)c2ccc(OC)c(C)c2)CC1 returned HPGD inh 6%, KDM4E inh 6%, ALDH1A1 inh -6% and PNC assembly inh inconclusive.
For CCN=C1NN=C(c2cc(C)n(Cc3ccco3)c2C)CS1 the results were HPGD inh -13%, KDM4E inh 0%, ALDH1A1 inh inconclusive and PNC assembly inh -2.
`O=C(CSc1nnnn1C1CCCCC1)NCc1ccco1` gave HPGD inh -5%, KDM4E inh 9%, ALDH1A1 inh inconclusive and PNC assembly inh -19.
For COc1cccc2c(SCC(=O)N/N=C/c3ccc(O)c(O)c3)cc(C)nc12 the results were KDM4E inh 16µM* and ALDH1A1 inh 8%.
`CCOC(=O)C1CCCN(C(=O)c2cc3nc(-c4cccc(OC)c4)cc(C(F)(F)F)n3n2)C1` (centres undefined) gave HPGD inh 16µM*, KDM4E inh inconclusive, ALDH1A1 inh inconclusive and PNC assembly inh -80*.
Screening CN(c1ccc(C(=O)NCC2CCCO2)cc1)S(C)(=O)=O (centres undefined) returned HPGD inh -27%, KDM4E inh 7%, ALDH1A1 inh 0% and PNC assembly inh -87*.
`C=CCNC(=S)N1CCN(C2CCCCC2)CC1` gave KDM4E inh 0%.
`COc1ccc(C[C@H]2CN3C(=NC[C@H]3Cc3ccccc3)N2CCNC(=O)c2ccc(C)c(Br)c2)cc1` gave KDM4E inh 0%.
For CC(=O)NC(C)c1nc2ccccc2n1CC(=O)NC(C)CCc1ccccc1 (centres undefined) the results were KDM4E inh -6% and ALDH1A1 inh -12%.
Screening CCOC(=O)CC1C(=O)NCCN1C(=S)Nc1ccccc1 (centres undefined) returned HPGD inh -17%, KDM4E inh 2%, ALDH1A1 inh inconclusive and PNC assembly inh -91*.
For O=C(CC1COc2ccccc2O1)NCCc1ccccc1 (centres undefined) the results were HPGD inh 7.1µM*, KDM4E inh -5%, ALDH1A1 inh -15% and PNC assembly inh 50.
Screening CC(C)(C)OC(=O)NCCCCC1=CC2=CC(=O)C(C)(OC(=O)C3CCCC3)C(=O)C2=CO1 (centres undefined) returned HPGD inh -8%, KDM4E inh 5% and ALDH1A1 inh 17%.
Screening Cc1ccc2nc(N3CCN(c4cccc(C)c4C)CC3)c3nnnn3c2c1 returned HPGD inh -28%, KDM4E inh 3.5µM*, ALDH1A1 inh -3% and PNC assembly inh 35.
Screening CCN=C(Nc1ccc2c(c1)OCO2)SC1CC(=O)N(c2ccccc2F)C1=O (centres undefined) returned HPGD inh -5%, KDM4E inh 1%, ALDH1A1 inh 18µM* and PNC assembly inh -17.
For CC(=O)C1=C(O)C(=O)N(CCN2CCOCC2)C1c1ccccc1 (centres undefined) the results were HPGD inh -15%, KDM4E inh inconclusive, ALDH1A1 inh 25µM* and PNC assembly inh -14.
Screening Oc1ccc(Cl)c2cccnc12 returned HPGD inh -4%, KDM4E inh inconclusive and ALDH1A1 inh 0%.
Screening C=CCn1c(O)c(N=NC(=S)Nc2ccc(OC)c(Cl)c2)c2ccccc21 returned HPGD inh -19%, KDM4E inh 4%, ALDH1A1 inh 22µM* and PNC assembly inh -18.
Screening N#C/C(=C/c1ccc(-c2ccccc2[N+](=O)[O-])o1)C(N)=O returned KDM4E inh 7% and ALDH1A1 inh 19%.
Screening O=C(C1CCC(CNc2c(N3CCOCC3)c(=O)c2=O)CC1)N1CCN(c2ccccc2)CC1 (centres undefined) returned HPGD inh -18%, KDM4E inh 9%, ALDH1A1 inh 4% and PNC assembly inh 30.
CCOc1ccc(N/C(=N/c2nc(C)cc(C)n2)NC(C)=O)cc1 was read as KDM4E inh -3%.
CCCN1C(=O)C(O)(C/C(C)=N/O)c2ccccc21 (centres undefined) was read as HPGD inh 0%, KDM4E inh -2%, ALDH1A1 inh 14% and PNC assembly inh 17.
`COc1ccc(-c2nc3c(c4c2C[C@H](c2ccccc2)OC4)CN(C(=O)Cc2cccs2)CC3)c(C)c1` gave HPGD inh -4%, KDM4E inh -17%[11.4 µM] and ALDH1A1 inh 4µM*.
For S=c1nc(Cc2ccc(Cl)cc2)[nH]c2ccccc12 the results were KDM4E inh -3% and ALDH1A1 inh 0%.
`c1ccc2sc(NC3=NCN(CC4CCCO4)CN3)nc2c1` (centres undefined) gave KDM4E inh 6% and ALDH1A1 inh 6%.
Screening O=C(c1ccncc1)N1CCC2(CCCN(c3ccc(-c4ccccc4)cc3)C2)CC1 returned HPGD inh -1% and ALDH1A1 inh -8%.
For COCC(=O)N1CCCC(C(=O)c2ccc(-c3ccccc3)c(F)c2)C1 (centres undefined) the results were KDM4E inh 0% and ALDH1A1 inh -10%.
